Holding throughout (test): DAPPL (digital affinity profiling via proximity ligation, sequencing); 10 mM Tris-HCl pH 7.5, 50 mM NaCl, 1 mM DTT, 4% glycerol, room temperature, 30 min; GST-TFs on glutathione beads, 16-mer random dsDNA library, 0.1% formaldehyde crosslink after washing; high values mean tight binding
Experiment [1] addresses T1, FEV (Homo sapiens, UniProt Q99581 1-238).
T1 sequence: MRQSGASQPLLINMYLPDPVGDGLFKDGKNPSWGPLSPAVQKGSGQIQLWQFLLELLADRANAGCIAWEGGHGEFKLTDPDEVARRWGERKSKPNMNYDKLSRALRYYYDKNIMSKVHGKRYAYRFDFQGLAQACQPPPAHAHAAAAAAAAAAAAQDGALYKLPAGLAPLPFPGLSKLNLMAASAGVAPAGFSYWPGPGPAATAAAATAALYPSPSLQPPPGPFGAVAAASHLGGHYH
As to conditions: protein: recombinant; tags: N-terminal GST; dsDNA, one strand shown. The gist of the method:
(§1)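 Human transcription factors carrying a GST fusion were produced in yeast, bound to glutathione beads, tagged with DNA barcodes and pooled together with a tag-only sample. Each pool was held with 200 nmole of a random double-stranded 16-mer DNA library in Tris/NaCl/DTT/glycerol buffer for 30 min at room temperature, then washed, crosslinked in 0.1% formaldehyde, proximity-ligated with BsaI/T4 ligase (1 h, 37 °C), PCR-amplified and sequenced on an Illumina NextSeq500. Binding signal is the read frequency of each hexamer for a given factor divided by its frequency in the tag-only sample.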

The target in experiment [2] is ETV5 (Homo sapiens, UniProt P41161 1-510). The conditions noted are these: protein: recombinant; tags: N-terminal GST; dsDNA, one strand shown. The gist of the method: as §1
The target in experiment [3] is HSF1 (Homo sapiens, UniProt Q00613 1-529). As to conditions: protein: recombinant; tags: N-terminal GST; chain copies: 3; dsDNA, one strand shown. Summed up: as §1
Experiment [4] has as its target T2, SPIC (Homo sapiens, UniProt Q8N5J4 1-248).
T2 sequence: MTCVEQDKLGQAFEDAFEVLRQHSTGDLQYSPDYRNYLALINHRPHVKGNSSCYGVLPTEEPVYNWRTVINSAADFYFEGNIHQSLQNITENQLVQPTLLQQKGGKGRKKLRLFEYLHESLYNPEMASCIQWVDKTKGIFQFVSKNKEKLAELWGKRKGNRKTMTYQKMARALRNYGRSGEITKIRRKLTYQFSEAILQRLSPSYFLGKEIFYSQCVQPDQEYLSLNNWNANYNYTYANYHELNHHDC
The conditions noted are these: protein: recombinant; tags: N-terminal GST; dsDNA, one strand shown. The gist of the method:
as §1

The target in experiment [5] is ELF4 (Homo sapiens, UniProt Q99607 1-663). The conditions noted are these: protein: recombinant; tags: N-terminal GST; dsDNA, one strand shown. The gist of the method:
as §1

In experiment [6] the target is T3, ELK4 (Homo sapiens, UniProt P28324-2 1-405).
T3 sequence: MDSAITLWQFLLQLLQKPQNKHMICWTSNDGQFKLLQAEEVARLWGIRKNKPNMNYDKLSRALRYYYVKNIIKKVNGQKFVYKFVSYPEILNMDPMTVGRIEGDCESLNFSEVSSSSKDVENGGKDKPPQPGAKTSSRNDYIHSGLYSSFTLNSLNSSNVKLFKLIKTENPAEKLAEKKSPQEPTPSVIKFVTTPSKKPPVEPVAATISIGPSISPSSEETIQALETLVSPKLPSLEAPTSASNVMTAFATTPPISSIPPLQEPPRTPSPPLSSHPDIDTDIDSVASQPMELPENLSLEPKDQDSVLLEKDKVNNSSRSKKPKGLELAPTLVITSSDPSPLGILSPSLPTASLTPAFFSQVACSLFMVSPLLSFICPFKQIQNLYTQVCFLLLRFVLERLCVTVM
The conditions noted are these: protein: recombinant; tags: N-terminal GST; dsDNA, one strand shown. Summed up:
as §1

Experiment [7] concerns the target T4, ETV2 (Homo sapiens, UniProt O00321 1-342).
T4 sequence: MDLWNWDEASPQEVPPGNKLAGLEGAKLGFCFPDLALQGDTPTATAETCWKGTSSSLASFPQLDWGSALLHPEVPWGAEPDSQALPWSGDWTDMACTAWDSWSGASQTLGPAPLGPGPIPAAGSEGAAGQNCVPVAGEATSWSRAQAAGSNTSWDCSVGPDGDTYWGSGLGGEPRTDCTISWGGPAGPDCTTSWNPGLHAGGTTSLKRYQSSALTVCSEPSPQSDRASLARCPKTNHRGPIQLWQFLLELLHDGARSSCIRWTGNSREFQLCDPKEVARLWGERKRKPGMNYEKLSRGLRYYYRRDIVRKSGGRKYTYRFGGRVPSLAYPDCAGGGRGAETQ
As to conditions: protein: recombinant; tags: N-terminal GST; dsDNA, one strand shown. Summed up:
as §1

For experiment [8], the target named is T5, ELF3 (Homo sapiens, UniProt P78545 1-371).
T5 sequence: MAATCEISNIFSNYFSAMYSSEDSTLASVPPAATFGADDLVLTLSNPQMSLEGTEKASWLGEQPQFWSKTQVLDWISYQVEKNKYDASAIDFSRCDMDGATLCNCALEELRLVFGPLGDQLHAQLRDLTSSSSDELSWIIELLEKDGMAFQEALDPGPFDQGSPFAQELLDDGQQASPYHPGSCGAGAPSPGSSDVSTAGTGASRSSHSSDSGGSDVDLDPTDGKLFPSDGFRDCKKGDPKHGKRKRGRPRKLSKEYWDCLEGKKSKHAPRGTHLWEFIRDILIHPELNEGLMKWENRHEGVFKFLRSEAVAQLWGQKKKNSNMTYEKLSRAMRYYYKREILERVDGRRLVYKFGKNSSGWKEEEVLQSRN
The conditions noted are these: protein: recombinant; tags: N-terminal GST; dsDNA, one strand shown. Summed up:
as §1

Experiment [9] deals with CRX (Homo sapiens, UniProt O43186 1-299). As to conditions: protein: recombinant; tags: N-terminal GST; dsDNA, one strand shown. Summed up: as §1
Experiment [10] has as its target ETV1 (Homo sapiens, UniProt P50549 1-477). As to conditions: protein: recombinant; tags: N-terminal GST; dsDNA, one strand shown. Summed up:
as §1

Experiment [11] concerns the target T6, ERF (Homo sapiens, UniProt P50548 1-548).
T6 sequence: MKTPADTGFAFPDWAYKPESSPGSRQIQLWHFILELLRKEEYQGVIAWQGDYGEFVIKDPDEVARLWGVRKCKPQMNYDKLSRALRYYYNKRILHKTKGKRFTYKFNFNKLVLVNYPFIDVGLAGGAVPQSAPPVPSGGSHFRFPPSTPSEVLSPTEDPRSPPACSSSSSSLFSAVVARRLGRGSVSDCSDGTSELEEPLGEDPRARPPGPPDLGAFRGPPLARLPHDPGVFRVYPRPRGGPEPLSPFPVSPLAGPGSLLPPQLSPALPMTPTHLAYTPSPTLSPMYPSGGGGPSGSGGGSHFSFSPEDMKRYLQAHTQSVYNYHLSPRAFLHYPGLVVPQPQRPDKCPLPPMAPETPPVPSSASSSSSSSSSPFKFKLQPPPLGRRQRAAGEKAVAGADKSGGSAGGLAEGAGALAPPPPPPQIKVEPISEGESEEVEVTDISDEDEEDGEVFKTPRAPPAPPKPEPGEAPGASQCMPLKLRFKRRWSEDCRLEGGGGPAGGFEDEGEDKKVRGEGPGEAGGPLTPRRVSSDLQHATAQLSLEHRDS
As to conditions: protein: recombinant; tags: N-terminal GST; dsDNA, one strand shown. Summed up:
as §1

In experiment [12] the target is T7, ETV3L (Homo sapiens, UniProt Q6ZN32 1-361).
T7 sequence: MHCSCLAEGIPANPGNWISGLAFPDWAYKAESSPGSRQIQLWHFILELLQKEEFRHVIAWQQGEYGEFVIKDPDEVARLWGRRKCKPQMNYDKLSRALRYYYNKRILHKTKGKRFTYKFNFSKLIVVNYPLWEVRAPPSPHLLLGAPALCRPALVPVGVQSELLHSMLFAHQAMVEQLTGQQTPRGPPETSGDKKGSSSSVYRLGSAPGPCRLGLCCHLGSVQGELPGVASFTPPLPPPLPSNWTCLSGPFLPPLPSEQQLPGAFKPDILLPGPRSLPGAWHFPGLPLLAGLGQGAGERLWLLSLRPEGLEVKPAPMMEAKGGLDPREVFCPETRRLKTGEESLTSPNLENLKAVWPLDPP
The conditions noted are these: protein: recombinant; tags: N-terminal GST; dsDNA, one strand shown. The gist of the method:
as §1

For experiment [13], the target named is T8, ETS2 (Homo sapiens, UniProt P15036 1-469).
T8 sequence: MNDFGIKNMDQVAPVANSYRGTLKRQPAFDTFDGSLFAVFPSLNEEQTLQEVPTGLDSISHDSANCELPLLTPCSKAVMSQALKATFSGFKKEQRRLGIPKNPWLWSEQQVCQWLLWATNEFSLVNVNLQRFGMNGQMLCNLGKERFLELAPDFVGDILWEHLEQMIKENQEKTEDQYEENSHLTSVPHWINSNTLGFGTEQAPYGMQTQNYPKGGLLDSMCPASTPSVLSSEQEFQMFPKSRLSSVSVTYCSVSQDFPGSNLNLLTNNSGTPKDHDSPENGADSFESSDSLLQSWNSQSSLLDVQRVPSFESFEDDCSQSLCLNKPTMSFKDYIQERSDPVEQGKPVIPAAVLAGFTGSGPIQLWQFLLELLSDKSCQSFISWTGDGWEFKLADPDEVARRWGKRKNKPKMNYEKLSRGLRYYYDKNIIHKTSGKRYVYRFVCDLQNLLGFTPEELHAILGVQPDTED
The conditions noted are these: protein: recombinant; tags: N-terminal GST; dsDNA, one strand shown. The gist of the method:
as §1

For experiment [14], the target named is T9, SPDEF (Homo sapiens, UniProt O95238 1-335).
T9 sequence: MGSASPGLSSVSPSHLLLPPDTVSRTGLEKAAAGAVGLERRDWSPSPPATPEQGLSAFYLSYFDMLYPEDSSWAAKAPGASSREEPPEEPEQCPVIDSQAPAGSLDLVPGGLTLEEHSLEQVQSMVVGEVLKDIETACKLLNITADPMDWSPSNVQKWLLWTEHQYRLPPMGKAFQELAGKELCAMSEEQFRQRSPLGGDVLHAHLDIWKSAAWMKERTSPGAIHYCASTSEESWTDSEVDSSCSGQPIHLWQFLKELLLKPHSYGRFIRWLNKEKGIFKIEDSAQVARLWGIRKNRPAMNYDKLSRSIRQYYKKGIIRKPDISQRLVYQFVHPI
The conditions noted are these: protein: recombinant; tags: N-terminal GST; dsDNA, one strand shown. Summed up: as §1

The target in experiment [15] is T10, ETV7 (Homo sapiens, UniProt Q9Y603 1-341).
T10 sequence: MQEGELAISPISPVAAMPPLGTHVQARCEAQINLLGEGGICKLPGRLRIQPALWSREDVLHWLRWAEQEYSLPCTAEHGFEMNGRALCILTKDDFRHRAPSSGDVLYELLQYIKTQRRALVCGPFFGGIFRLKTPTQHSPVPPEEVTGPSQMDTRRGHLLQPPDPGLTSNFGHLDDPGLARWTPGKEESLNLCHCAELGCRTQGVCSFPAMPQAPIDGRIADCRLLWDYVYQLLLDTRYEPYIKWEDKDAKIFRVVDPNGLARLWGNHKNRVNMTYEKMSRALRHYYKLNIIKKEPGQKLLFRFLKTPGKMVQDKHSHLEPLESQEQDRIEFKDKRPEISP
As to conditions: protein: recombinant; tags: N-terminal GST; dsDNA, one strand shown. The gist of the method:
as §1

The target of experiment [16] is T11, ELF5 (Homo sapiens, UniProt Q9UKW6-2 1-255).
T11 sequence: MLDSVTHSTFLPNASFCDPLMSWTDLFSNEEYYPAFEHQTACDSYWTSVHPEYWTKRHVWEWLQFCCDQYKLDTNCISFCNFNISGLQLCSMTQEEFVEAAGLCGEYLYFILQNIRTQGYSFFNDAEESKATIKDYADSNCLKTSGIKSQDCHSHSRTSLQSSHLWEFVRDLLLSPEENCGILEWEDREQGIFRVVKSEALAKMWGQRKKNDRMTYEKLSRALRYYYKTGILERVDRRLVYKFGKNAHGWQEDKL
As to conditions: protein: recombinant; tags: N-terminal GST; dsDNA, one strand shown. Summed up: as §1

For experiment [17], the target named is T12, ETV3 (Homo sapiens, UniProt P41162-2 1-143).
T12 sequence: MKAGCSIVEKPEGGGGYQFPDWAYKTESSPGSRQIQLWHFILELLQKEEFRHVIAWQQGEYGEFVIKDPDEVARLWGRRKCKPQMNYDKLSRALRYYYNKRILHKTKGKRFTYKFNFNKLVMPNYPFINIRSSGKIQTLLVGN
The conditions noted are these: protein: recombinant; tags: N-terminal GST; dsDNA, one strand shown. The gist of the method: as §1

The target of experiment [18] is ETV6 (Homo sapiens, UniProt P41212 1-452). As to conditions: protein: recombinant; tags: N-terminal GST; dsDNA, one strand shown. Summed up:
as §1

Sequence of ETV1 (P50549 whole entry): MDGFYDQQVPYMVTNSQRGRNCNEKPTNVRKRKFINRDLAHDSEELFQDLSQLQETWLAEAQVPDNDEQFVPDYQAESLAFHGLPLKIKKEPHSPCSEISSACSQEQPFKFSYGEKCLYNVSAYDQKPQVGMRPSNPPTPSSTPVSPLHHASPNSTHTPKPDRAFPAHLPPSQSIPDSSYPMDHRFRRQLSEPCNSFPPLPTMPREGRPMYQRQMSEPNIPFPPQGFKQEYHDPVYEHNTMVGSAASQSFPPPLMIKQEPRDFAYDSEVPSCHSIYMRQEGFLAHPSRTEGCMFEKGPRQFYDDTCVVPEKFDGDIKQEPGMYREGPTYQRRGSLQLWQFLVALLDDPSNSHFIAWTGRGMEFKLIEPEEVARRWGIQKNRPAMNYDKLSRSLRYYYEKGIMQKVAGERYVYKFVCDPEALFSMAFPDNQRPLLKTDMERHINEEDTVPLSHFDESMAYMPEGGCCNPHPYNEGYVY
Sequence of ELF4 (Q99607 whole entry): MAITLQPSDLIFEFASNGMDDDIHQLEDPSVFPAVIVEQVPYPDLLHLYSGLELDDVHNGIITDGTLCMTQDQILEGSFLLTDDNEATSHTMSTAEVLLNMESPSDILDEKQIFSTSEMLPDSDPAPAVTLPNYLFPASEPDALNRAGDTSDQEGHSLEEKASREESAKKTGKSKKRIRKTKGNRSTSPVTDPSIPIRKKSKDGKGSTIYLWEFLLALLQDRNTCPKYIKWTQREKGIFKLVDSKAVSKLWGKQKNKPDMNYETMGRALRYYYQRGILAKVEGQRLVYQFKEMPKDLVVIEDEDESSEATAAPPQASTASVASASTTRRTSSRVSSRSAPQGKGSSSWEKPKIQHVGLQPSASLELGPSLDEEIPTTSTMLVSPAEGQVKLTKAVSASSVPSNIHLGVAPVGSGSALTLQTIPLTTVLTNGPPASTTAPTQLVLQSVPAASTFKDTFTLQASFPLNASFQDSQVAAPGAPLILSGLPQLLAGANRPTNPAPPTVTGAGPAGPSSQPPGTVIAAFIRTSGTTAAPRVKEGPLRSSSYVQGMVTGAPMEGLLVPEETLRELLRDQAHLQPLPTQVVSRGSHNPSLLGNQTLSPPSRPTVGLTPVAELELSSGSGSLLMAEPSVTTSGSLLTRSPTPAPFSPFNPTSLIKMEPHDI
Sequence of CRX (O43186 whole entry): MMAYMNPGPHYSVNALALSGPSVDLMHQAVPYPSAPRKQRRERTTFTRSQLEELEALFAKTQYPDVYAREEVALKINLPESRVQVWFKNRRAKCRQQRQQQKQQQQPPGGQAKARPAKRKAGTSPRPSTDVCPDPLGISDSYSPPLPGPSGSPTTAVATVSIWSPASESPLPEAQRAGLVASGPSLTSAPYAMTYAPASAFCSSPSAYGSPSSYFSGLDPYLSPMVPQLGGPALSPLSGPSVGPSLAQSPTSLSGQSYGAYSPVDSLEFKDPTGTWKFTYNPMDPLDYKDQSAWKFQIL
Sequence of ETV6 (P41212 whole entry): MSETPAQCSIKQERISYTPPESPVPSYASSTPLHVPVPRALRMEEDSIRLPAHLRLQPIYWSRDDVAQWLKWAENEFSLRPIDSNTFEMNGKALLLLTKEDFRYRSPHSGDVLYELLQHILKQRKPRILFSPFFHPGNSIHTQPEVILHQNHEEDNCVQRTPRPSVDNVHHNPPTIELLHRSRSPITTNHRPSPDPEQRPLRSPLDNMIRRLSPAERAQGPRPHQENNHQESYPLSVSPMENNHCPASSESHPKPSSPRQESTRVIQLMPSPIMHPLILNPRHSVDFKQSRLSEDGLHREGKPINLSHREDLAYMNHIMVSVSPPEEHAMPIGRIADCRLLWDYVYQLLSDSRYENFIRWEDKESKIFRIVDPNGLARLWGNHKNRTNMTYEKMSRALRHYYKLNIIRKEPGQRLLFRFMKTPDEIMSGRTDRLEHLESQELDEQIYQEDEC
Sequence of ETV5 (P41161 whole entry): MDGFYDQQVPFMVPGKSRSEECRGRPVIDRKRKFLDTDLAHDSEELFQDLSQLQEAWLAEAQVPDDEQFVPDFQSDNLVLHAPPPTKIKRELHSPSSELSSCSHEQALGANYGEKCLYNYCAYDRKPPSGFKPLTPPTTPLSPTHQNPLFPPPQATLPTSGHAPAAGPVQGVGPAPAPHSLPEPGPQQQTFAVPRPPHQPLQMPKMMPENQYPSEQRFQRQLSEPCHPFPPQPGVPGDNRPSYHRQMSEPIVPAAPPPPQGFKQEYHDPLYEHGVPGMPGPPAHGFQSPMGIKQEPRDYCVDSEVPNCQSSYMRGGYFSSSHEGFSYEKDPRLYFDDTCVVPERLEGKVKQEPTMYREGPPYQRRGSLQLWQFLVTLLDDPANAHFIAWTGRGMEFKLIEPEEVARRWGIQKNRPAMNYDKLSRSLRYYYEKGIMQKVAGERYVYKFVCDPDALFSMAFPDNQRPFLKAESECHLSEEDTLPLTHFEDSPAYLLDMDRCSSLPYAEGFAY
Sequence of HSF1 (Q00613 whole entry): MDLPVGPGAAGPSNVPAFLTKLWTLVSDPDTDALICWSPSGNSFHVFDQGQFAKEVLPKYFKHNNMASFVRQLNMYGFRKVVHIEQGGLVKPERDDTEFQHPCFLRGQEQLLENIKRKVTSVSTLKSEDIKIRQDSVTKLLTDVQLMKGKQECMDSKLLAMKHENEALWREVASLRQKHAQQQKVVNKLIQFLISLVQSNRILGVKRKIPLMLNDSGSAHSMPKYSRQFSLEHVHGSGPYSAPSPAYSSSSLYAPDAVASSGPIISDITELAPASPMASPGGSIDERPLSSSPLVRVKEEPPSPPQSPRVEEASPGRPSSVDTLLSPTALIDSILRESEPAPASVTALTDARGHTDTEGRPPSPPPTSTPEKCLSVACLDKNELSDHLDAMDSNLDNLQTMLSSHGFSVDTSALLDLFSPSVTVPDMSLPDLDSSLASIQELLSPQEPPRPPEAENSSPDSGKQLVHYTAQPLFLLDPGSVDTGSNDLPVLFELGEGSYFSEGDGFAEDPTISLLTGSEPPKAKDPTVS

On to TCTACC, for which the binding signal was 1.52 fold enrichment (6-mer frequency, TF over GST control) in experiment [1]; 1.52 fold enrichment (6-mer frequency, TF over GST control) in experiment [2]; 1.67 fold enrichment (6-mer frequency, TF over GST control) in experiment [3]; 1.53 fold enrichment (6-mer frequency, TF over GST control) in experiment [4]; 1.56 fold enrichment (6-mer frequency, TF over GST control) in experiment [5]; 1.48 fold enrichment (6-mer frequency, TF over GST control) in experiment [6]. Further, the binding signal in [7] is 1.39 fold enrichment (6-mer frequency, TF over GST control); in experiment [8] it was 1.53 fold enrichment (6-mer frequency, TF over GST control); in experiment [9], 1.44 fold enrichment (6-mer frequency, TF over GST control); in experiment [10], 1.57 fold enrichment (6-mer frequency, TF over GST control); in experiment [11] it was 1.73 fold enrichment (6-mer frequency, TF over GST control); in experiment [12] it was 1.78 fold enrichment (6-mer frequency, TF over GST control). Besides, the binding signal was 1.6 fold enrichment (6-mer frequency, TF over GST control) in experiment [13]; 1.6 fold enrichment (6-mer frequency, TF over GST control) in experiment [14]; 1.44 fold enrichment (6-mer frequency, TF over GST control) in experiment [15]; 1.61 fold enrichment (6-mer frequency, TF over GST control) in experiment [16]; 1.52 fold enrichment (6-mer frequency, TF over GST control) in experiment [17]; 1.54 fold enrichment (6-mer frequency, TF over GST control) in experiment [18].

For the origin of these results see PMC7862700, “An all-to-all approach to the identification of sequence-specific readers for epigenetic DNA modifications on cytosine”.
